Compounds with a hit are over-represented: about 0.93% of the library has one in this group of screens.
AGP1 TOR yeast: modulators of AGP1-GFP expression in yeast TOR pathway, primary screen, cell-based, multiplex flow cytometry, S. cerevisiae, MLPCN library; 3 h; GFP as percent of DMSO wells; GFP response vs DMSO, % at 10 µM; 320,000 tested, 0.02% active; AID 2066, 2009;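 active = GFP response relative to DMSO above a set limit, near screen average plus 3 SD, cut at about 150% in these data; inconclusive = fewer than 70 cells counted for the yeast strain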;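 note: median GFP channel fluorescence of the gated AGP1 strain per well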
MEP2-GFP yeast: modulators of MEP2-GFP levels in yeast, primary screen, S. cerevisiae, multiplex flow cytometry, MLPCN library; S. cerevisiae MEP2-GFP strain, 3 h; 100% = DMSO control level; GFP response vs DMSO, % at 10 µM; 330,000 tested, 0.51% active; AID 2016, 2009;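 active = GFP response versus DMSO above a set limit, roughly screen mean plus 3 SD, cut at about 180% in these data; inconclusive = fewer than 70 cells counted for a yeast strain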;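 note: median GFP fluorescence of the barcode-gated MEP2-GFP cells per well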
CIT2-GFP yeast: modulators of CIT2-GFP expression in yeast, primary screen, S. cerevisiae, GFP fusion, multiplex flow cytometry, MLPCN library. 320,000 tested, 0.065% active. GFP response vs DMSO, % at 10 µM. S. cerevisiae CIT2-GFP strain, 3 h; 100 means same as DMSO wells;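 active = GFP response relative to DMSO above a set limit, near the screen mean plus 3 SD, cut at about 150% in these data; inconclusive = Fewer than 70 cells measured for a yeast strain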;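 note: ratio of well median GFP fluorescence to mean of DMSO wells on the plate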
RPL19A TOR yeast: RPL19A-GFP expression modulators in yeast, primary screen, cell-based, S. cerevisiae, multiplex flow cytometry, MLPCN. S. cerevisiae RPL19A-GFP strain, 3 h; hits give low values. 330,000 tested, 0.3% active. percent response vs DMSO, % at 10 µM. AID 2025, 2009;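 active = percent response vs DMSO below 50%; inconclusive = fewer than 70 events counted for the yeast strain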;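 note: median channel GFP fluorescence of the barcoded RPL19A-GFP strain; ratio of sample median GFP to plate DMSO average so 100% = DMSO; lower means less RPL19A-GFP as with rapamycin TOR inhibition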
LAP4-GFP MLPCN: modulators of LAP4-GFP expression in yeast, primary screen, S. cerevisiae, multiplex flow cytometry, MLPCN library. 3 h; median GFP as percent of DMSO wells. GFP response vs DMSO, % at 10 µM. 320,000 tested, 0.34% active. AID 2023, 2009;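 active = GFP response vs DMSO above a set limit, about the screen mean plus 3 SD, cut at about 150% in these data; inconclusive = under 70 cell events counted for the yeast strain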
The depositor's hits bear a star; ? = inconclusive; . = not tested or not shown; [ ] = remark or other dose.

SMILES | AGP1 TOR yeast | MEP2-GFP yeast | CIT2-GFP yeast | RPL19A TOR yeast | LAP4-GFP MLPCN
Cc1ccc2c(cnn2C(=O)CCCC(=O)NC(C)c2ccccc2)c1 (stereo unspecified) | 91 | 100 | 92 | 90 | 99
CCC(Cc1ccccc1)NC(=O)C1CC1 (stereo unspecified) | 102 | 101 | 100 | 102 | 99
CC1=C([N+](=O)[O-])C(c2ccc3c(c2)OCO3)N(C)C(=O)N1C (stereo unspecified) | 94 | 101 | 97 | 99 | 99
Cc1cc(NC(=O)CSCC(=O)N(c2cccc(Cl)c2)C(C(=O)NC2CCCCC2)c2ccc(O)c(O)c2)no1 (stereo unspecified) | 107 | 110 | 107 | 112 | 91
O=C1OC2(c3ccccc31)c1cc(I)c(O)c(I)c1Oc1c2cc(I)c(O)c1I | 90 | 257* | 169* | 119 | 243*
O=C(Nc1cccc(-c2ccc(N3CCCCC3)nn2)c1)C(F)(F)F | 22 | 551*[may fluoresce violet] | ? | 50 | 101
CCCOc1ccc(/C=c2\sc3ncnn3c2=O)cc1 | 90 | 86 | 91 | 92 | 105
COc1ccc(NC(=O)C2C3C=CC(C3)C2C(=O)NCc2ccco2)c(OC)c1 (stereo unspecified) | 27 | 195* | 102 | 63 | 95
CCOC(=O)C1=C(C)N=C2SC(C(=O)OC)=CC(=O)N2C1c1cccc(OC)c1 (stereo unspecified) | 105 | 91 | 101 | 103 | 98
C=CCOc1ccc(/C=C2\N=C(C)OC2=O)cc1OC | 89 | 93 | 90 | 105 | 182*
CN1CC(=O)N(CC(=O)NC2CCCCC2)C1=O | 94 | 94 | 102 | 93 | 88
O=C1CCCC(O)=C1C=Nc1ccc2c(c1)oc1ccccc12 | 90 | 100 | 107 | 94 | 102
N=c1c(C(=O)NCCN2CCOCC2)cc2c(=O)n3ccccc3nc2n1Cc1ccc(F)cc1 | 15 | 140 | ? | 28*[may fluoresce violet] | 80
O=C(Cc1ccc([N+](=O)[O-])cc1)Nc1ccc2c(c1)OCO2 | 112 | 106 | 95 | 101 | 113
Cc1ccc(/C=C2\CCC3=C2OC(N)=C(C#N)C3c2ccc(C)cc2)cc1 (stereo unspecified) | 23 | 422*[may fluoresce violet] | ? | 71 | 114
O=C(O)CSCC(=O)N1N=C2/C(=C/c3ccccc3)CCCC2C1c1ccccc1 (stereo unspecified) | ? | 263*[may fluoresce violet] | ? | 36*[may fluoresce violet] | 58
Cc1ccc(S(=O)(=O)N2CCC(=O)N(CCOCc3ccc(F)cc3)CC2)cc1 | 75 | 88 | 68 | 91 | 119
C=CCn1c(CNC(=O)c2ccco2)nnc1SCC(=O)Nc1cccc(F)c1 | 107 | 97 | 103 | 100 | 106
O=C(CSc1ncnc2scc(-c3ccccc3)c12)N1CCN(Cc2ccc3c(c2)OCO3)CC1 | ? | 198*[may fluoresce violet] | ? | 30*[may fluoresce violet] | 57
COc1ccc(-c2csc(N(CC(C)C)C(=O)c3ccco3)n2)cc1 | 150* | 106 | 100 | 110 | 100
Cn1c(=O)oc2cc(S(=O)(=O)N3CCCC(C(=O)Nc4nccs4)C3)ccc21 (stereo unspecified) | 94 | 91 | 96 | 94 | 94
Nc1ccc(CC2SC(=O)NC2=O)cc1 (stereo unspecified) | ? | 416*[may fluoresce violet] | ? | 51 | 132
CC1CCN(C(=O)Cn2cc(S(=O)(=O)CC(=O)N3CCOCC3)c3ccccc32)CC1 | 104 | 101 | 107 | 105 | 98
CC1Cc2ccccc2N1C(=O)CSc1nnc2sc3ccccc3n12 (stereo unspecified) | 99 | 101 | 90 | 101 | 104
Cc1cc(C)nc(NC(=O)c2ccc(Cl)cc2)n1 | 107 | 109 | 105 | 99 | 104
SMILES | AGP1 TOR yeast | MEP2-GFP yeast | CIT2-GFP yeast | RPL19A TOR yeast | LAP4-GFP MLPCN
O=C(c1ccc(Cl)cc1)N1CCCOC1 | ? | 410*[may fluoresce violet] | ? | 50 | 89
COc1ccc(OC)c(-c2csc(CCn3nc(C)cc3C)n2)c1 | 88 | 104 | 89 | 92 | 96
O=C(NNS(=O)(=O)c1ccccc1)c1cnn(-c2ccccc2)c1-n1cccc1 | . | 196*[may fluoresce violet] | ? | 79 | 100
Cc1nn(Cc2ccccc2Cl)c(C)c1C(=O)NCc1ccco1 | 113 | 201* | 140 | 95 | 150*
OCCC1CN(Cc2cccn2-c2nccs2)CCN1Cc1ccc(F)c(F)c1 (stereo unspecified) | 110 | 103 | 117 | 103 | 99
CCN(CC)CCNC(=O)Cn1nc(Cc2ccccc2)c2ccccc2c1=O | 108 | 101 | 110 | 111 | 104
COc1ccccc1-c1nnc(SCC(=O)NC2CCS(=O)(=O)C2)n1N (stereo unspecified) | 92 | 95 | 94 | 93 | 94
COc1ccc(Nc2nc(-c3sc(N)nc3C)cs2)cc1 | ? | 213*[may fluoresce violet] | ? | 40*[may fluoresce violet] | ?
CC1(C)C2CCC(C2)C1(C)NC(=O)CN1CCOCC1 (stereo unspecified) | ? | 308*[may fluoresce violet] | ? | 42*[may fluoresce violet] | 92
O=C(c1ccc2c(c1)OCO2)N1CCCc2ccccc21 | 95 | 98 | 83 | 85 | 122
Cc1cccn2c(=O)c3cc(C(=O)NC4CCCC4)c(=N)n(CC4CCCO4)c3nc12 (stereo unspecified) | 85 | 549*[may fluoresce violet] | ? | 57 | 93
CCCCn1c(SCC(=O)Nc2sc3c(c2C(N)=O)CCC3)nnc1-c1ccccc1 | ? | 252*[may fluoresce violet] | ? | 16*[may fluoresce violet] | 79
CC(C)OCCCn1c(=N)c(C(N)=S)cc2c(=O)n3ccccc3nc21 | 35 | 633*[may fluoresce violet] | ? | 48*[may fluoresce violet] | 91
Cc1cc(C(=O)Nc2ccc3c(c2)OCCO3)ccc1[N+](=O)[O-] | 98 | 106 | 102 | 103 | 90
CCOC(=O)C1(Cc2cccc(Cl)c2)CCCN(C(=O)c2ccc(COC)s2)C1 (stereo unspecified) | 92 | 80 | 89 | 99 | 83
COc1ccc(CC(NC(C)=O)C(=O)NC2CCN(c3nnnn3-c3ccccc3)CC2)cc1 (stereo unspecified) | ? | 205*[may fluoresce violet] | ? | 30*[may fluoresce violet] | 92
CCN(CC)CCCN(Cc1cc2cc3c(cc2[nH]c1=O)OCO3)C(=S)Nc1ccccc1 | 120 | 103 | 110 | 65 | 153*
Cc1ccc(NC(=O)c2cc(-c3ccc(C)o3)nc3ccccc23)cc1 | 98 | 101 | 94 | 96 | 102
Cc1cccn2c(=O)c3cc(C(=O)NCc4ccco4)c(=N)n(C4CCCC4)c3nc12 | 30 | 112 | ? | 100 | 93
O=c1c(C=NCC2CCCO2)c(-c2ccccc2)[nH]n1-c1ccc([N+](=O)[O-])cc1 (stereo unspecified) | ? | ? | ? | 35*[may fluoresce violet] | ?
Cc1ccc(OCc2nc(-c3ccccn3)no2)cc1 | 98 | 101 | 87 | 101 | 101
O=C(c1ccco1)N1CCN(Cc2nc(-c3cccs3)no2)CC1 | 84 | ? | 96 | 102 | 81
CCC1C(=O)Nc2ccccc2N1C(=O)COc1ccccc1 (stereo unspecified) | 116 | 106 | 156*[may fluoresce green] | 94 | 104
O=C(/C(=C/c1ccccc1)n1cncn1)c1ccc(Cl)cc1Cl | 83 | 88 | 70 | 98 | 151*
